Screening data (PubChem)
eIF4E-4G inh: blocks eIF4E binding to eIF4G | TR-FRET eIF4E-eIF4GI(517-606) binding, 2 h | inhibition, % at 21.7 µM | 220,000 compounds, 0.37% hits | AID 782;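 active means inhibition above about 30%, limit read from the data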;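 further: 0% = full FRET control wells and 100% = background wells lacking eIF4GI fragment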
14-3-3 Bad inh: disrupts binding of bovine 14-3-3 zeta to phospho-Bad peptide; P63103; TR-FRET 14-3-3zeta/Dy647-pBad peptide displacement, 1 h; inhibition, % at 21.7 µM; 220,000 compounds, 0.71% hits;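 active means inhibition above about 70%, limit read from the data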;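 further: 0% = full 14-3-3 plus peptide FRET controls and 100% = background without 14-3-3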
Target sequence (P63103 whole entry, looked up): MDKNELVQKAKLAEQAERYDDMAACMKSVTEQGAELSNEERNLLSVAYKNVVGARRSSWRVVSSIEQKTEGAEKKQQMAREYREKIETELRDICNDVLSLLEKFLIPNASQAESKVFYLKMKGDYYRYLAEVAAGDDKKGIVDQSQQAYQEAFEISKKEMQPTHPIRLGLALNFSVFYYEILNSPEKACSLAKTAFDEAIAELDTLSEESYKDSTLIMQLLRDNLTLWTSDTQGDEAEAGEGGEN
PABP1 MLLE inh: inhibitors of microRNA-mediated deadenylation, human PABP1 MLLE binding. AID 588489. GST-MLLE / FITC-PAM2 fluorescence polarization. inhibition, % at 20 µM. 360,000 compounds, 0.36% hits. P11940; in the data active means inhibition above about 35%, passing the limit was not always enough;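 further: plate controls were DMSO wells with GST-MLLE for no effect and wells lacking GST-MLLE protein for full effect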
PABP FP inh: blocks human PABP binding to poly(A) RNA; fluorescence polarization; calls only at 35 µM; 290,000 compounds, 1% hits;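 further: calls also rest on retests at 20 µM and on dose response follow-up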
eIF4H FP inh: inhibitors of RNA binding by human eIF4H; Q15056; eIF4H fluorescence polarization binding assay; inhibition, % at 35 µM; 290,000 compounds, 0.94% hits;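 further: calls also rest on retests at 20 µM and on dose response follow-up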
The depositor's hits bear a star; i = inactive; ? = inconclusive; · = no result shown; + = active, no number; [ ] = remark or other dose. The list is not random: actives were taken first. Their share in the collection is about 1.9%. Unless noted, how the calls were made is not given here.

SMILES	eIF4E-4G inh	14-3-3 Bad inh	PABP1 MLLE inh	PABP FP inh	eIF4H FP inh
O=C(Cc1c(F)cccc1Cl)OCC(=O)N1CCN(c2ccccc2)CC1	·	·	7.3	·	·
O=C1c2ccc([N+](=O)[O-])cc2NC(c2ccco2)N1/N=C/c1ccco1 (centres undefined)	4.0	0.7	-2.1	i	56.0*
CN(C)C=NC(=O)c1cn(-c2ccc(F)cc2)c(=O)c2ccccc12	3.5	5.5	6.8	i	9.9*
CC(NC(=O)c1cccs1)c1n[nH]c(=S)n1C (centres undefined)	-1.9	4.3	-17.1	i	3.2
O=C(O)COc1ccccc1C(Nc1ccccn1)c1cc(Cl)c2cccnc2c1O (centres undefined)	19.7	24.2	32.1	+	53.8*
O=C1Nc2ccccc2C(=O)N2C[C@@H](O)C[C@H]12	·	·	-0.9	i	-2.2
CC(OCC(O)CN(C)CCOc1ccccc1)c1ccc(Cl)cc1 (centres undefined)	3.0	74.2*	5.3	i	2.2
CCOc1cc(/C=N/NC(=O)c2ccc(-c3csc(Nc4ccc(C)cc4)n3)cc2)ccc1OCC(=O)O	31.1*	75.0*	3.9	i	93.9
Cc1ccc(N2C(=S)NC3c4cc(Cl)ccc4OC2(C)C3C(=O)N(C)C)cc1 (centres undefined)	6.7	-5.9	44.0*	i	-0.8
O=C(NC1CCCC1)C1CCC(CNS(=O)(=O)c2ccccc2)CC1 (centres undefined)	·	·	-1.2	i	-17.0
Cc1sc2ncnc(SCC#N)c2c1C	-3.5	26.2	-5.8	i	36.6*
Cc1ccccc1NC(=S)NC(=O)/C=C/c1ccco1	·	·	13.3	i	22.0
Cc1ccc(CNc2nc3ccccc3n3nnnc23)cc1	-22.4	40.9	12.7	?	?
CSC[C@H]1CN(Cc2cccnc2)C(=O)[C@@H]1CC(=O)Nc1ccc(Br)cc1	·	·	5.3	·	·
CC(NC(=O)c1ccccc1)C(=O)NC1=NCCS1 (centres undefined)	-6.1	-3.0	32.5	i	0.6
CSc1ccc(C2NC(=O)c3ccccc3N2)cc1 (centres undefined)	·	·	2.5	·	·
c1ccc(-c2noc(CN3CCN(c4cnccn4)CC3)n2)cc1	-2.6	-6.7	-12.1	i	1.0
CN(C)S(=O)(=O)n1cc(/C=C(\NC(=O)c2ccccc2F)C(=O)N2CCCCC2)c2ccccc21	·	·	-8.4	·	·
Cc1ccc(S(=O)(=O)N2C[C@H]3C(=O)C[C@@H](c4ccccc4)N(S(C)(=O)=O)[C@H]3C[C@H]2c2ccccc2)cc1	·	·	13.2	·	·
CC(=O)OCC(=O)C12OC(C)(C)OC1CC1C3CC=C4CC(O)CCC4(C)C3CCC12C (centres undefined)	·	·	1.5	·	·
COc1ccc(-c2csc(NC(=S)NC(=O)/C=C/c3ccco3)n2)cc1OC	21.5	20.7	24.7	+	88.7*
Cc1ccc(Sc2ncccc2COC(=O)NC(C)C)cc1	0.9	25.1	-13.7	+	+
COCCNC(=S)N/N=C(\C)c1ccccc1OC	-1.8	-1.0	17.5	i	3.7
O=C(Nc1ccc2c(c1)OCO2)c1cc2ncc(Br)cn2n1	·	·	-7.6	+	54.0*
CC1=CC(C)C(/C=N/N=C(N)N)C(C)C1 (centres undefined)	-1.0	-3.6	-9.0	i	-0.3
SMILES	eIF4E-4G inh	14-3-3 Bad inh	PABP1 MLLE inh	PABP FP inh	eIF4H FP inh
N#Cc1cccc(C(=O)OCC(=O)NCc2ccco2)c1	·	·	-16.4	i	-11.7
CC(OC(=O)CCCN=C1NS(=O)(=O)c2ccccc21)C(=O)Nc1ccccc1[N+](=O)[O-] (centres undefined)	·	·	-12.9	·	·
CSc1nsc(SCC(=O)NCc2ccccc2)n1	·	·	40.1*	i	5.0
O=S(=O)(c1ccc(NC(=S)Nc2ccc3c(c2)OCO3)cc1)N1CCOCC1	-27.3	-1.3	22.2	+	94.2*
COc1cc(CC2COC(c3ccc(O)c(OC)c3)C2COC(C)=O)ccc1O (centres undefined)	8.8	22.4	0.9	+	90.4*
COc1cc2c(cc1NC(=S)NC(=O)/C=C/c1ccc(OC)c(OC)c1)oc1ccccc12	16.6	80.7*[fluorescence artefact?]	-27.5	i	-2.0
CC(C)c1ccc(N(CC(=O)NC2CCCCC2)C(=O)CCC(=O)Nc2ccccn2)cc1	·	·	0.9	i	-16.2
CC(C)(C)N1C(=O)c2ccccc2NC(=O)N1Cc1ccccc1	-4.3	-4.4	9.4	i	1.6
